Reference: PubChem BioAssay AID1508600 (Functional Genomics Laboratory (NCATS/FGL), 2020)
Out of some 53,000 sequences screened, about 3,700 (7%) were called active. The entries come from a sample that favours actives as a whole. Values without a mark were called inactive.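 The calls were made as follows: active = gene knockdowns whose robust z-score for IL-1 alpha signal is at least 2 or at most -2, so actives lie on both sides; inactive = the rest.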

Assay: Components of the Cytosolic LPS Sensing Pathway: Gene Identification via Genome-wide siRNA Screen;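 also: robust z of the log signal after scaling to non-targeting control siRNA wells of the plate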
Settings: RAW264.7 macrophages, IL-1a HTRF, actives lie on both sides, screened at 100 nM (by protocol), cells primed 5 h with Pam3CSK4 first
Method in brief: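 RAW264.7 mouse macrophages reverse-transfected with single siRNAs (100 nM final) for 48h, primed with Pam3CSK4 for 5 hours, then transfected with LipidA for 24 hour. Supernatant IL-1a read by HTRF; values normalized to negative-control median, log-transformed robust z-scores.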

Sequence	z-score
GGCAGUUCUUAAGUAAUCATT against Fem1al	0.924
GGCCUAUUUGUUUUUGAAATT against Mthfd2	1.45
CGAGUUUAAAGUGAGAAGATT against Pou1f1	0.488
GGACCAUUAAACUAAAUGGTT against Tpte	-0.592
AUGGAAAAAGUGCACAAUCTT against Olfr1061	2.34 (active)
GCUUCUAAAUUUGGUUCUGTT against 9830163H01Rik	-0.389
GUGAUGUCACUAAUGCCAATT against Cd99	0.628
GGAGGACAUGGACACAGUCTT against Slc39a7	-0.805
GGAGAUGAAGUUAAAGCGATT against Slc26a6	0.619
GGUUCUCCAUACUUAUGCCTT against Prex1	2.97 (active)
GGCCAGAAAAUUAAGGAGCTT against Faap100	1.15
CGCGGUGUUCGACAUCUUGTT against Noc4l	2.12 (active)
GGACUUCUUACUGGAAUCATT against Slc5a12	0.944
GGCAGAAACGUGGACUAAATT against Mmp12	-1.29
GGAAACACCUUUGAGGCUCTT against Kndc1	-1.88
GCAUUUCACCUGGAGCCUUTT against Zfp108	-1.11
GGACCUGCUCUUGGUCAUUTT against Fam118a	0.461
CGCAAAAACUGGUGUAACCTT against Arhgef1	-0.958
GGAGCAAGGCUACAUUUUUTT against Itih3	1.36
GGACAAGACUCUCAGUUCATT against Atpaf1	0.77
GGAUAUAGGUGUGAUCUAGTT against Mxra7	0.9
GGUAUUGAAAUGGAAAAGGTT against D6Wsu163e	-1.2

Sequence	z-score
CGAUUACUUGGAAAACCAATT against Ifne	-1.21
GGCCAAGUCUGGAAUCACUTT against Angel2	-2.42 (active)
GGAAAUCCAUUGUUUAAAGTT against Wt1	2.01 (active)
GCAAUUCAGGUUUACUACATT against Fgg	0.00733
GGCUAUGCAGAUGGUACCUTT against Vil1	0.871
CCCACUUACUUUUGAUGUUTT against Uba1	-0.232
GCUCAUAUACACCAUUUCUTT against Tmem171	-1.12
CUCAGAUAUUCUUUUCCCATT against Olfr142	-1.25
GGGUGGCUAUGGACAAAAATT against Arl5c	0.887
CCGUCGUGGGUGAUAUCAUTT against 2310022A10Rik	-0.0389
GCCACAAGAUACCAUCAGATT against Bex1	-1.66
GUACUUUCUUGAACCAGAGTT against Cacng7	-0.486
GGUAUUUAAGUGAUACAUCTT against Ddost	-0.321
CGGCAGAUUGCUGCUUUGATT against Vmn2r122	2.73 (active)
GGACUGAACCCAAAUGCCUTT against Chtf8	-1.45
GCUAUAAUGCUGGAGUCAATT against P3h2	0.27
CGUACUCUUUCUUUAAUCCTT against Umod	-0.622
CCCUUGCCUCAAAGAUCUUTT against Tex48	0.633
GGAAAGAGCUUUUUAUUGUTT against Zfp235	0.145
GGGCCAUCUCUCAAUUAUGTT against Gga2	1.93
GGCAGAGUGCUGACUUCAUTT against Coq8a	3.86 (active)
CCUUGUCGAGCACAUGAGATT against Zfp69	0.0825

Sequence	z-score
GCACAGUUAGCAUUGCUCCTT against Hoxc10	-1.48
GCUUCAAUAACUGCGCAAGTT against Zkscan2	0.547
CGCUGUGCUGAGCUUACUUTT against D17H6S53E	-2.36 (active)
GGCACAGAGAACAAUACUUTT against Npy5r	-0.128
GGAAAGCAAUGCAUUACAATT against Zbtb6	0.149
GCUCUAAACAUGAUUCAAGTT against Akap9	1.17
CGAAGGUACUAUGUAUUUUTT against Tbce	-0.12
GCGAUUGAUGAAUUUCGACTT against Atp9b	0.616
GGGAAGAAAUAUGUUAGAUTT against Pip4p2	0.92
CCGAAUUUCUCCUAUUGGGTT against Olfr106-ps	-0.241
GCUUCGAGAACUUUCUCCCTT against Nrtn	0.818
CGAGCUUAUCAUCAGCGACTT against Polr2f	-2.74 (active)
GCAAGAGCAUGCUUACGGUTT against Ccl1	-0.324
CCUACGUGAUCAACAAGCATT against Fxn	0.682
GCGUGAACCGUUUGAUGAGTT against 9030612E09Rik	1.04
GGAUUUUGAAUUAUGGGAUTT against Relch	-0.0955
GGAAGCUGUCUUCAAGUCCTT against Phf7	-1.3
GGAACUGGGAGACCUAUAATT against Angptl2	-2.01 (active)
GGCUGUCUUACAAUGUAAUTT against Gabrb2	-0.638
UUGUCAUUCACUUGAUGAATT against H2bu2	0.238
CCAUACUACGGAUGUUUGATT against Calb2	0.677
CCUGAUCCCAUGUAAAACATT against Sspn	-0.35

Sequence	z-score
GGUUAAAAUUGGCUAAAUGTT against Sertm1	1.5
CCUUCUCUUUGCUCUAUGUTT against Olfr1284	-0.647
GGCCACAGAGCCAAAGAUUTT against Cdca7	0.808
GGAAAUUUCAGAGCUCAAGTT against Trpc2	-2.81 (active)
GGACCUUGAGAAAGUAGUCTT against Ms4a10	0.651
GGCAUAUUCCGUUUUUAAATT against Pafah1b1	-1.09
GGAACAACGGAAAAGCGAGTT against Ankrd1	1.25
GCAAAAGUUCCAAAAAUCCTT against Cryba1	0.0525
GCAAGAAACGGGAACUAUUTT against Mettl7b	1.25
GAACUCUCUCUUCAUCUGGTT against Cd300ld3	2.18 (active)
GCACUACAGACACUUUUAGTT against Gm5533	-2.12 (active)
GCCUCAUCGUCAUCGCCAATT against Gpbar1	-0.897
GGACCUGGACCUUUUAGAGTT against Vegfb	1.34
GCAUAACUUAAACUGCUCATT against Zfp12	1.91
GGCCUUCAUUGAGAUGAACTT against Ptbp1	-1.17
GGAUGUUUUCCCGACAAGATT against Angptl1	-1.27
CCUGCUUAGGACCAUCGACTT against Lrrn2	-0.0914
GGCCCUCACAAUGAAUAUGTT against Efs	-0.115
GGAGCUAAGGGAACAAUUATT against Psmc6	-2.1 (active)
GGUGACUAGAAAAAUGGAUTT against Cd1d1	0.528
GAAGCCUAAUCCCUUAAUCTT against Oas1g	1.07
GCAGAAGGUACUACUAUCGTT against Rcsd1	0.669

Sequence	z-score
CGCACUUACCGUGUCCUAUTT against Homer3	0.0495
GGCUGAUGGAAGAAUAUGATT against Actn2	-2.2 (active)
GGAAUAUGACUUCAAGAUGTT against Lmnb2	4.28 (active)
GCGGCUAGGAUUUCUGGGATT against Mindy3	2.34 (active)
GCCUCCAUUAUUUGUUCUGTT against Olfr1058	-0.177
GGCAGCAAAGUCAAGAUGUTT against Msgn1	-1.82
GCCUAAGGAUCCUGGGUUATT against Orai3	1.43
CGGAGUCAUACUUUUUCGATT against Trim12c	0.0182
GGACAACACCCUGAUGAUATT against Vmn1r208	-1.07
GGCCUACCCAAUUCUUAACTT against Ces1g	-0.0881
GGGCUAUGUAUUGUAAAUGTT against Nxf1	-2.79 (active)
GGAGCUUCGGGAGAUGAUUTT against Fdxr	0.357
CCACUUCUUUCCAUGAACUTT against Slc6a4	0.7
GGAGGAACUCCUAAAGAAGTT against Galntl5	-0.511
GGAAAGCUAAGGCUGUACUTT against Dnal1	-0.103
GGAGAAACUCUUCAGGCUUTT against Tceal8	-2.19 (active)
GGUUAAUAUUAGCAUCGUCTT against Zdhhc23	0.908
GGACUGACUGGAUUUUUCCTT against Adamts12	-0.102
GGAAGUGACCUGUCUGAAGTT against Gramd1a	0.641
GGAACACCAUCAAUAAACUTT against Tjap1	-2.09 (active)
